# Source: PubChem BioAssay (EPA / NIEHS)
# The source made the active and inactive calls. The calls were made as follows: active = hit-call score of the fitted dose curve at least 0.9, where 1 is the maximum; inactive = score below 0.9.
# Assay: ATG_Oct_MLP_CIS: Attagene CIS-FACTORIAL HepG2 Assay for human Octamer-Binding Transcription Factor (Oct) (AID 2282993)
# Conditions: HepG2 Attagene cis-factorial Oct reporter, mRNA; actives raise or lower the signal
# Summary of the method: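 Using HepG2 cells bearing transfected cis-reporter constructs, mRNA induction was read after 24 h by fluorescent RT-PCR and capillary electrophoresis, with DMSO defining baseline for gain- or loss-of-signal fits.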
SMILES,outcome,AC50
CCOCN(C(=O)CS(=O)(=O)O)c1c(C)cccc1CC,inactive,
F[Si-2](F)(F)(F)(F)F,inactive,
CNS(=O)(=O)C(F)(F)C(F)(F)C(F)(F)C(F)(F)C(F)(F)C(F)(F)C(F)(F)C(F)(F)F,inactive,
COc1ccccc1C=O,inactive,
CSc1ccc(Cl)cc1,inactive,
CCOC(OCC)OCC,inactive,
Cc1ccc(O)c(-n2nc3ccccc3n2)c1,inactive,
CC(C)Nc1ccc(NC(C)C)c2c1C(=O)c1ccccc1C2=O,inactive,
CC1=CCC2C(=O)OC(=O)C2C1 (stereo not drawn),inactive,
C#CC(O)CCC (stereo not drawn),inactive,
OC(O)C(F)(F)C(F)(F)F,inactive,
OCCCc1cccnc1,inactive,
CC(C)CCCC(C)CCO (stereo not drawn),inactive,
CCC/C=C/CO,inactive,
CC(C)OC=O,inactive,
CC1=CCC(=O)O1,inactive,
CCc1cccc(C)c1N(C(=O)C(=O)O)C(C)COC (stereo not drawn),inactive,
C[C@]12CC[C@H]3C(=CCc4cc(O)ccc43)[C@@H]1CCC2=O,inactive,
CC(C)OC(=O)COc1ccc(Cl)cc1Cl,inactive,

SMILES,outcome,AC50
O=C(O)CCC(F)(F)C(F)(F)C(F)(F)C(F)(F)C(F)(F)C(F)(F)C(F)(F)F,inactive,
CC(C)(C)c1cc(Cc2cc(C(C)(C)C)c(O)c(C(C)(C)C)c2)cc(C(C)(C)C)c1O,inactive,
CC1=CC2C3C=CC(C3)C2C1C (stereo not drawn),inactive,
O=C(Cl)C(F)(F)C(F)(F)C(F)(F)C(F)(F)C(F)(F)C(F)(F)F,inactive,
Nc1c(Br)cc([N+](=O)[O-])cc1Br,inactive,
Nc1cc([N+](=O)[O-])cc(Cl)c1O,inactive,
c1ccc(C[P+](c2ccccc2)(c2ccccc2)c2ccccc2)cc1,inactive,
O=C1C=CC(=O)N1c1ccc(Cc2ccc(N3C(=O)C=CC3=O)cc2)cc1,inactive,
CC(C)(C)C(=O)C1C(=O)c2ccccc2C1=O,,63.1 µM (active)
NC(=O)C(F)(F)C(F)(F)C(F)(F)C(F)(F)C(F)(F)C(F)(F)C(F)(F)F,inactive,
C=CC(=O)OCC(F)(F)C(F)(F)C(F)(F)COC(=O)C=C,,10.9 µM (active)
OCCCC(F)(F)C(F)(F)C(F)(F)C(F)(F)C(F)(F)C(F)(F)C(F)(F)C(F)(F)F,inactive,
N#Cc1ccccc1O,inactive,
CCCCCCCCCc1ccc(OCCO)cc1,inactive,
CCCCCCCCCCCC(=O)Cl,inactive,
CN(C)C(C)(C)CO,inactive,
COC(=O)c1ccc(C=O)cc1,inactive,
Cc1ccc(O)cn1,inactive,
Cc1cc(O)c(C(C)(C)C)cc1C(C)(C)C,inactive,
